Test [1] in a line: qHTS assay to identify small molecule agonists of the peroxisome proliferator-activated receptor delta (PPARd) signaling pathway - cell viability counter screen (AID 743211). Also: nearly all actives have a fitted effect of over 55% in size. The essentials: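 Read-out: CellTiter-Glo luminescence, 30 min RT, measured in the same wells as the beta-lactamase reporter. Cells: GeneBLAzer PPAR delta UAS-bla HEK293H, 3000 cells/well, compound exposure 17 h at 37C.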
(qHTS replaces the single test concentration by a dilution series.)

Test [2] addresses Peroxisome proliferator-activated receptor delta (Homo sapiens) (UniProt Q03181). Description: qHTS assay to identify small molecule agonists of the peroxisome proliferator-activated receptor delta (PPARd) signaling pathway (AID 743212; calls by dose curve). A digest of the protocol:
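Cells expressing a UAS-driven beta-lactamase reporter (PPARd-bla HEK293H) were given test compounds after a 5 h settle and kept at 37 C. Reporter activity was then measured as FRET fluorescence using LiveBLAzer B/G substrate.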

The nature of test [3]: qHTS assay to identify small molecule antagonists of the peroxisome proliferator-activated receptor delta (PPARd) signaling pathway - cell viability counter screen (AID 743213). Also: nearly all actives have a fitted effect of over 50% in size. The essentials: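 In this counter screen, HEK293H cells carrying a UAS-beta-lactamase reporter are co-treated with test compounds and 300 nM L165041 (final) for 17 h at 37 C; cell viability is quantified by CellTiter-Glo luminescence.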

Test [4] in a line: qHTS assay to identify small molecule agonists of the farnesoid-X-receptor (FXR) signaling pathway - cell viability counter screen (AID 743218). Also: nearly all actives have a fitted effect of over 45% in size. The essentials: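 Luminescence from CellTiter-Glo, read after 30 min at RT, reports viability of GeneBLAzer FXR-UAS-bla HEK 293T cells treated 16 h with compounds in the wells used for the beta-lactamase reporter.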
The nature of test [5]: qHTS assay to identify small molecule antagonists of the farnesoid-X-receptor (FXR) signaling pathway - cell viability counter screen (AID 743221; active = well fitted cell-killing curve with a large enough effect in the repeat runs, not every such curve was filed as active; also: nearly all actives have a fitted effect of over 50% in size). A digest of the protocol:
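HEK 293T FXR-bla cells, 5 h pre-incubation; compound + CDCA 50 uM final, 16 h, 37 C; beta-lactamase FRET read first, then CellTiter-Glo luminescence, 30 min RT.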

The target of test [6] is Peroxisome proliferator-activated receptor delta (Homo sapiens) (UniProt Q03181). Description: qHTS assay to identify small molecule antagonists of the peroxisome proliferator-activated receptor delta (PPARd) signaling pathway (AID 743215; active = well fitted inhibition curve with a large enough effect in the signal ratio in the repeat runs, not every such curve was filed as active; the % refers to the signal ratio;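 also: cells stimulated with agonist L165041 at 300 nM final during compound exposure; series mostly up to about 62 µM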). A digest of the protocol:
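HEK293H GeneBLAzer PPARd UAS-bla reporter cells; cpd + L165041 300 nM final, 17 h 37 C; LiveBLAzer B/G FRET substrate 2 h RT; fluorescence intensity read-out. Antagonist mode.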

Test [7] deals with Vitamin D3 receptor (Homo sapiens) (UniProt P11473). The experiment in a line: qHTS assay to identify small molecule agonists of the vitamin D receptor (VDR) signaling pathway (AID 743222; calls by dose curve). The essentials: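 Beta-lactamase reporter readout (LiveBLAzer B/G FRET, 2 h RT) in VDR-bla cells after 16 h compound treatment at 37C, 5% CO2; cells pre-incubated 4 h before pin transfer of DMSO solutions.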
Vitamin D3 receptor (Homo sapiens), sequence (P11473 whole entry, looked up): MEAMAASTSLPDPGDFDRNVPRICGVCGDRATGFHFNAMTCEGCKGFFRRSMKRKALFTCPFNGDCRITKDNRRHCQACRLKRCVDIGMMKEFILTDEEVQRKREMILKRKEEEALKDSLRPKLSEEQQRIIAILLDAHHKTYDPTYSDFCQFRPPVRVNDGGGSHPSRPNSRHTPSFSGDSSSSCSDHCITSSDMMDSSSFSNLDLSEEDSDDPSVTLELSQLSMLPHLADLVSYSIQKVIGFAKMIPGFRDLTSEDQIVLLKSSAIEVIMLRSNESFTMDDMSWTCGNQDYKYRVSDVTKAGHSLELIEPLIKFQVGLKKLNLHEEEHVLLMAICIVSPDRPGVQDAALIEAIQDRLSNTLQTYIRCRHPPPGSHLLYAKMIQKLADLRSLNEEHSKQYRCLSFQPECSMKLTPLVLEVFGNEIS

For test [8] the target is unchanged. Description: qHTS assay to identify small molecule antagonists of the vitamin D receptor (VDR) signaling pathway (AID 743223; active = well fitted inhibition curve with a large enough effect in the signal ratio in the repeat runs, not every such curve was filed as active; the % refers to the signal ratio). The essentials:
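Beta-lactamase reporter read-out: FRET substrate fluorescence after 2 h at room temperature, following 16 h exposure of VDR-bla cells to test compound plus 3 nM (final) 1alpha,25-dihydroxyvitamin D3 agonist at 37C.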

In test [9] the target is Bile acid receptor (Homo sapiens) (UniProt Q96RI1). The experiment in a line: qHTS assay to identify small molecule antagonists of the farnesoid-X-receptor (FXR) signaling pathway (AID 743217; active = well fitted inhibition curve with a large enough effect in the signal ratio in the repeat runs, not every such curve was filed as active; the % refers to the signal ratio; also: potency is read from the fitted curve at half-maximal effect). A digest of the protocol: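 Read-out: beta-lactamase FRET fluorescence (LiveBLAzer B/G substrate, 2 h, room temperature) in GeneBLAzer FXR-UAS-bla HEK 293T cells. Compounds were co-dosed with 50 uM chenodeoxycholic acid (final) and incubated 16 h at 37 °C.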
Bile acid receptor (Homo sapiens), sequence (Q96RI1 whole entry, looked up): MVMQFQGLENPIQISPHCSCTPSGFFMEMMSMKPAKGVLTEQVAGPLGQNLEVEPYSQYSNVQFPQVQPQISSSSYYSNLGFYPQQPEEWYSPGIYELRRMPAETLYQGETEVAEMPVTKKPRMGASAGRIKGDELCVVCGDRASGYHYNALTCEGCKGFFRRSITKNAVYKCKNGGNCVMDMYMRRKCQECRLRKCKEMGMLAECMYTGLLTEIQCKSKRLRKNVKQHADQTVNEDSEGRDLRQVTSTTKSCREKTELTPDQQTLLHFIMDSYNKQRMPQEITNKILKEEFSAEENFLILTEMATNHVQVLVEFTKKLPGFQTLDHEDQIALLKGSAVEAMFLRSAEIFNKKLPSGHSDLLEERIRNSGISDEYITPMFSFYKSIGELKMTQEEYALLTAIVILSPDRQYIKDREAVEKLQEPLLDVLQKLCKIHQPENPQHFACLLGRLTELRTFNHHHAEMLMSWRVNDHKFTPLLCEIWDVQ

For test [10] the target is unchanged. Description: qHTS assay to identify small molecule agonists of the farnesoid-X-receptor (FXR) signaling pathway (AID 743220; active = well fitted activation curve with a large enough effect in the signal ratio in the repeat runs, not every such curve was filed as active; the % refers to the signal ratio). A digest of the protocol:
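FXR-UAS-bla HEK 293T cells carrying a UAS-driven beta-lactamase reporter were plated for 5 h at 37C/5% CO2, then exposed to DMSO-dissolved Tox21 10K compounds for 16 h at 37C. A LiveBLAzer B/G FRET substrate was loaded for 2 h at room temperature before fluorescence reading.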

Records with an inconclusive call do not appear. Unmarked numbers belong to inactive results. Activity calls are given as the source filed them. Unless noted, calls follow the shape of the dose curve; as a rule, active = well fitted curve in the direction sought with a large enough effect in the repeat runs; inconclusive = weak or mixed curves; inactive = no such curve, though single readings can be large; an effect the other way counts as inactive or inconclusive.
% is scaled to controls: 0 for no effect and ±100 for the full control effect.

Peroxisome proliferator-activated receptor delta (Homo sapiens), sequence (Q03181 whole entry, looked up): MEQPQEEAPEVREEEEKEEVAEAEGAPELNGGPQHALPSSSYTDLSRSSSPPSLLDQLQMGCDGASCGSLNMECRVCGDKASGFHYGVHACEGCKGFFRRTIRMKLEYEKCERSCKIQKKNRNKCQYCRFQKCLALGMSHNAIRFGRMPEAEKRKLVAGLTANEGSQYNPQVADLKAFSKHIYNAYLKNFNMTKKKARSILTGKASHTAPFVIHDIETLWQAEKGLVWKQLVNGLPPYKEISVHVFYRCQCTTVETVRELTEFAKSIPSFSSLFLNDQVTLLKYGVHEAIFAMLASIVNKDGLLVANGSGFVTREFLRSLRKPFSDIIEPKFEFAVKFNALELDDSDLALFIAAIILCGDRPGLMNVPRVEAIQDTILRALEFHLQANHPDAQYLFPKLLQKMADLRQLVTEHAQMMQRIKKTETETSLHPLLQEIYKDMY

Consider `CCO[Si](CCCS)(OCC)OCC`, for which the call in test [1], in test [2], in test [3] and in test [5] was inactive. The Potency entry in test [4] is “inactive”.

For the compound `CCn1ccc(NS(=O)(=O)c2ccc(N)cc2)nc1=O`, the call in test [1], in test [2], in test [3], in [6], in test [5] and in [7] was inactive. In [4], the Potency entry was “inactive”.

`O=S(O)(O)=S`: the figures for the activity change, negative = cytotoxicity in test [1] and in [5] were 0.0962% [at 5.95 µM] and 6.74% [at 5.95 µM], respectively. For the same compound, the activation in test [2] was 0.0872% [at 5.95 µM]. For the same compound, the figures for the viability change, negative = cytotoxic in test [3] and in test [4] were -0.861% [at 6.26 µM] and 3.63% [at 5.95 µM], respectively. For the same compound, the ratio activity, negative = inhibition in test [6] was 3.14% [at 6.26 µM].

In the case of `CC(C)CCCCOC(=O)c1ccccc1C(=O)OCCCCC(C)C`, the result in test [1], in test [2], in test [3], in test [6] and in test [5] was inactive. In test [4], the Potency entry is “inactive”.

Regarding `CC(C)CCCC(C)(C)O`, the compound was classed as inactive in test [1], in test [2], in test [3], in [6], in test [5] and in test [8]. The Potency entry in test [4] is “inactive”.

As to `Cc1ccc2ccc(Cl)cc2n1`, the compound was called inactive in [1], in test [2], in test [3], in [6], in test [5] and in [7]. The call in [8] was inactive. Further, the Potency result in test [4] was “inactive”.

For `CC(=O)NCCCCCC(=O)O`, the result in [1], in test [2], in test [3], in [6], in test [5] and in test [7] was inactive. Besides, the result in test [8] was inactive. Moreover, in test [4], the Potency result is “inactive”.

As to `O=C(CCN1CCN(CCO)CC1)N1c2ccccc2Sc2ccc(C(F)(F)F)cc21`, the compound was called inactive in test [1], in test [2], in test [3], in [6], in test [5] and in test [7]. In addition, in test [8], the compound was called inactive.

Turning to `CN=C(NC#N)Nc1ccc(C2=NNC(=O)CC2C)cc1` (stereo not given), the compound was called inactive in test [1], in test [2], in [3], in test [6], in test [5] and in test [7]. In [8], the compound was called inactive.

Take `CCc1ccc(C=O)cc1`: the result in test [1], in test [2], in test [3], in [6], in [5] and in test [8] was inactive. In test [4], the Potency result is “inactive”.

With `Cc1ccccc1N=O`, the compound was classed as inactive in test [1], in test [2], in test [3], in test [5], in test [7] and in [8]. Also, the Potency result in [9], in test [4] and in test [10] was “inactive” in each case.

For the compound `CCCC/C=C\CCCCCCCCCC=O`, the compound was classed as inactive in [1], in test [2], in test [3], in [5], in [7] and in test [8]. Besides, the Potency result in [9], in test [4] and in test [10] was “inactive” throughout.

Regarding `CC(C)C(=O)OCc1cccc(OC(=O)[C@@H]2N3C(=O)[C@@H](NC(=O)Cc4ccccc4)[C@H]3SC2(C)C)c1`, the compound was classed as inactive in test [1], in test [2], in test [3], in test [6], in [5] and in test [7]. The outcome in test [8] was inactive. Further, the Potency entry in [4] was “inactive”.

On to `Cc1[nH]cnc1-c1ccc(Cl)cc1`, for which the compound was called inactive in [1], in test [2], in [3], in [6] and in [5]. Also, the Potency entry in test [4] is “inactive”.

Consider `CC1(C)S[C@@H]2[C@H](N=CN3CCCCCC3)C(=O)N2[C@H]1C(=O)O`, for which the compound was classed as inactive in test [1], in test [2], in [3], in test [6], in [5] and in test [7]. Moreover, in [8], the compound was called inactive. Besides, the Potency entry in [4] was “inactive”.

Take `O=S(=O)(O)c1ccc2cc(O)c(S(=O)(=O)O)cc2c1`: the compound was called inactive in test [1], in test [2], in test [3], in [6], in [5] and in test [7]. The call in [8] was inactive. In addition, in test [4], the Potency entry is “inactive”.

As to `CNS(=O)(=O)CCc1ccc2[nH]cc(C3CCN(C)CC3)c2c1`, the compound was classed as inactive in test [1], in test [2], in [3], in [6], in test [5] and in test [7]. Moreover, the call in test [8] was inactive. Further, the Potency entry in [4] is “inactive”.

As for `CC(C)OC(=O)CCCCC(=O)OC(C)C`, the compound was called inactive in test [1], in test [2], in test [3], in test [5], in [7] and in test [8]. For the same compound, the Potency in [9] was 24.6 µM (active). The Potency entry in test [4] and in test [10] was “inactive” in each case.

Take `ClCCCl`: the result in [1], in test [2], in test [3], in test [6], in test [5] and in [7] was inactive. Further, the outcome in test [8] was inactive.

In the case of `Oc1ccccc1-c1nnco1`, the outcome in test [1], in [2], in test [5], in test [7] and in test [8] was inactive. Besides, in test [4], the Potency entry is “inactive”.

Turning to `CCCCCCN`, the compound was classed as inactive in test [1], in [2], in test [6], in test [5], in test [7] and in test [8]. The Potency entry in test [4] is “inactive”.

In the case of `CC(C(=O)O)c1ccc2c(c1)CC(=O)c1ccccc1S2` (stereo not given), the compound was classed as inactive in test [1], in [3], in [6] and in [5]. The Potency result in test [4] was “inactive”.

Take `C[C@@H](Oc1ccc(CNC(=O)c2cccnc2Oc2ccc3c(c2)OCO3)c(F)c1)C(=O)O`: the compound was called inactive in test [1], in test [2], in [6], in test [5], in test [7] and in [8]. In addition, the Potency entry in [9], in test [4] and in test [10] was “inactive” in each case.

Consider `O=C(O)c1ccc(Cl)cc1Cl`, for which the call in test [1], in test [3], in test [6], in test [5], in test [7] and in test [8] was inactive. For the same compound, the Potency result in [9], in [4] and in test [10] was “inactive” in each case.

On to `C=C(C)C(=O)OCCOP(=O)(O)OCCOC(=O)C(=C)C`, for which the compound was called inactive in test [1], in test [2], in [6], in test [5] and in test [7]. Besides, the Potency entry in test [9], in test [4] and in test [10] was “inactive” each time.

For `OCCN(CCO)c1cccc(Cl)c1`, the outcome in test [1], in test [2], in [5] and in test [7] was inactive.

For the compound `CC(=O)c1ccc2c(c1)Cc1ccccc1-2`, the compound was called inactive in test [1], in test [3], in test [6], in test [5] and in test [7]. Moreover, the Potency entry in test [9], in test [4] and in [10] was “inactive” in each case.

For the compound `COc1ccc2nc(SCc3ncc(C)c(OC)c3C)[nH]c2c1`, the compound was classed as inactive in [1], in [2], in test [6] and in [5]. Further, in test [4], the Potency entry was “inactive”.

Turning to `CCCCCCOc1ccccc1C(N)=O`, the result in test [1], in test [2], in test [6], in test [5], in [7] and in test [8] was inactive.

For `O=C1CCCC(=O)O1`, the call in test [1], in test [2], in test [5] and in [8] was inactive. Besides, the Potency result in test [4] is “inactive”.

`O=C(O)Cc1ccc(Cl)cc1Cl`: the call in [1], in test [2], in test [6], in test [5], in test [7] and in test [8] was inactive. Besides, the Potency result in [4] is “inactive”.

With `CC(=O)Nc1ccc(S(=O)(=O)Nc2ccc([N+](=O)[O-])cc2)cc1`, the call in test [1], in [2], in test [5], in test [7] and in test [8] was inactive. Further, the Potency result in test [4] is “inactive”.

These data come from PubChem BioAssay (Tox21).
